Broadly, the AC50 is the concentration at which the activity in the assay is half-maximal.

Active and inactive are the calls of the source. Rule for the calls: active = hit-call score of the fitted dose curve at least 0.9, where 1 is the maximum; inactive = score below 0.9.

28 compounds from PubChem BioAssay (EPA / NIEHS) can be followed below.

Sequence of Cellular tumor antigen p53 (Homo sapiens) (P04637 whole entry, looked up): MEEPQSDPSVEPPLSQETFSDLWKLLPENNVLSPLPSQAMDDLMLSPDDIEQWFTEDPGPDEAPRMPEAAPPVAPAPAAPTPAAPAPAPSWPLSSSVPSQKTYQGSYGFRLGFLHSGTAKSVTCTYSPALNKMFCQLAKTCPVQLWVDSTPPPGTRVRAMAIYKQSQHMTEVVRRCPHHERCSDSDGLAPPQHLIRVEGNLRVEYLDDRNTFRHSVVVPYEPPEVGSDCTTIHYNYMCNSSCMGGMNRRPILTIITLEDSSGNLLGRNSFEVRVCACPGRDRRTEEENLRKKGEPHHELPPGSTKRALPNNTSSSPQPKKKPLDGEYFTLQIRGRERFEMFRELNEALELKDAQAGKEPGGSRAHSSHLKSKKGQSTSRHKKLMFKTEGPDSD

Tested on in the first experiment: not listed separately
The experiment in a line: ATG_NRF2_ARE_CIS: Attagene CIS-FACTORIAL HepG2 Assay for human Nuclear Factor Erythroid 2 Related Factor 2 (NFR2) response to Antioxidant Response Elements (ARE) (AID 2282992).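 For AC50: reporter mRNA level measured by RT-PCR and capillary electrophoresis fluorescence.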 The conditions noted are these: HepG2 Attagene ARE/NRF2 reporter, transcription factor activity; actives raise or lower the signal. The method, boiled down:
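Fluorescence intensity of reporter-specific cDNA fragments, separated by capillary electrophoresis, reflects mRNA induction in transfected HepG2 cells at 24 h. Activity is fitted bidirectionally, DMSO serving as baseline.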
As to `c1ccc2c(c1)-c1cccc3cccc-2c13`, the compound was called inactive.

For `Cc1ccc([N+](=O)[O-])cc1`, the outcome was inactive.

For `N#CC(Br)(Br)C(N)=O`, the AC50 is 100 µM (active).

On to `CC(C)(C)OOC(C)(C)CCC(C)(C)OOC(C)(C)C`, for which the AC50 was 75.2 µM (active).

Regarding `O=C1CCCO1`, the call was inactive.

For the compound `CCCCC(CC)COC(=O)c1ccc(C(=O)OCC(CC)CCCC)c(C(=O)OCC(CC)CCCC)c1` (stereo not drawn), the compound was called inactive.

Turning to `COc1cc(C=O)cc2c1[C@H](COC(N)=O)[C@]1(OC(C)=O)ON2C[C@H]2[C@@H]1N2C(C)=O`, the AC50 was 17 µM (active).

As to `CC(O)CCO` (stereo not drawn), the call was inactive.

As for `COC(=O)Nc1nc2ccccc2[nH]1`, the AC50 was 21.4 µM (active).

Take `Cc1ccc(N)c(N)c1`: the concentration at half-maximal activity (AC50) is 8.84 µM (active).

On to `ClC1=C(Cl)[C@]2(Cl)[C@H]3[C@H]([C@@H]4C=C[C@H]3C4)[C@@]1(Cl)C2(Cl)Cl`, for which the concentration at half-maximal activity (AC50) was 50.5 µM (active).

As for `OCCCBr`, the outcome was inactive.

Consider `Nc1cc(Cl)cc(C(=O)O)c1Cl`, for which the call was inactive.

On to `O=Cc1ccco1`, for which the result was inactive.

In the case of `CC(C)(C)OOC(=O)c1ccccc1`, the AC50 is 79.5 µM (active).

For `Cc1ccc(N=C=O)cc1N=C=O`, the compound was called inactive.

Consider `COC(=O)c1ccccc1N`, for which the result was inactive.

As to `[O-][Cl+]O`, the outcome was inactive.

Turning to `CCOc1cccc(C2(N3CCN(c4ccccc4)CC3)CCC(C)CC2)c1` (stereo not drawn), the compound was classed as inactive.

Consider `CCC12COCN1COC2`, for which the call was inactive.

For the compound `C[N+](C)(C)CC1CO1` (stereo not drawn), the call was inactive.

Take `Cc1ccc(N)cc1`: the call was inactive.

On to `CS(=O)(=O)NC(=O)c1cc(Oc2ccc(C(F)(F)F)cc2Cl)ccc1[N+](=O)[O-]`, for which the compound was called inactive.

For `CCN(CC)N=O`, the outcome was inactive.

Take `CCN(CC)CCO`: the outcome was inactive.

`C1=Cc2cccc3cccc1c23`: the compound was called inactive.

Consider `OCCOCCO`, for which the compound was called inactive.

Regarding `Clc1ccc(Cl)c(Cl)c1`, the compound was classed as inactive.

Tested on in a further experiment: not listed separately
The experiment can be described thus: ATG_Oct_MLP_CIS: Attagene CIS-FACTORIAL HepG2 Assay for human Octamer-Binding Transcription Factor (Oct) (AID 2282993). The settings on record: HepG2 Attagene cis-factorial Oct reporter, mRNA; actives raise or lower the signal. The gist of the method:
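Readout is reporter transcript level from RT-PCR with fluorescent primer extension and capillary electrophoresis, fitted in both directions against DMSO. Transfected HepG2 reporter units report endogenous factor activity after 24 h dosing.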
Take `c1ccc2c(c1)-c1cccc3cccc-2c13`: the call was inactive.

Consider `Cc1ccc([N+](=O)[O-])cc1`, for which the call was inactive.

Turning to `N#CC(Br)(Br)C(N)=O`, the result was inactive.

As for `CC(C)(C)OOC(C)(C)CCC(C)(C)OOC(C)(C)C`, the call was inactive.

`O=C1CCCO1`: the outcome was inactive.

Turning to `CCCCC(CC)COC(=O)c1ccc(C(=O)OCC(CC)CCCC)c(C(=O)OCC(CC)CCCC)c1` (stereo not drawn), the call was inactive.

As for `COc1cc(C=O)cc2c1[C@H](COC(N)=O)[C@]1(OC(C)=O)ON2C[C@H]2[C@@H]1N2C(C)=O`, the AC50 was 0.179 µM (active).

Consider `CC(O)CCO` (stereo not drawn), for which the compound was called inactive.

Take `COC(=O)Nc1nc2ccccc2[nH]1`: the outcome was inactive.

Consider `Cc1ccc(N)c(N)c1`, for which the AC50 is 42.3 µM (active).

Turning to `ClC1=C(Cl)[C@]2(Cl)[C@H]3[C@H]([C@@H]4C=C[C@H]3C4)[C@@]1(Cl)C2(Cl)Cl`, the half-maximal activity concentration (AC50) was 25.1 µM (active).

For the compound `OCCCBr`, the call was inactive.

As for `Nc1cc(Cl)cc(C(=O)O)c1Cl`, the compound was called inactive.

As to `O=Cc1ccco1`, the compound was classed as inactive.

Regarding `CC(C)(C)OOC(=O)c1ccccc1`, the compound was classed as inactive.

Consider `Cc1ccc(N=C=O)cc1N=C=O`, for which the compound was classed as inactive.

As for `COC(=O)c1ccccc1N`, the compound was classed as inactive.

In the case of `[O-][Cl+]O`, the compound was called inactive.

Consider `CCOc1cccc(C2(N3CCN(c4ccccc4)CC3)CCC(C)CC2)c1` (stereo not drawn), for which the call was inactive.

For `CCC12COCN1COC2`, the result was inactive.

Consider `C[N+](C)(C)CC1CO1` (stereo not drawn), for which the compound was classed as inactive.

For `Cc1ccc(N)cc1`, the compound was called inactive.

Take `CS(=O)(=O)NC(=O)c1cc(Oc2ccc(C(F)(F)F)cc2Cl)ccc1[N+](=O)[O-]`: the call was inactive.

For `CCN(CC)N=O`, the compound was called inactive.

With `CCN(CC)CCO`, the call was inactive.

Take `C1=Cc2cccc3cccc1c23`: the result was inactive.

Regarding `OCCOCCO`, the compound was classed as inactive.

With `Clc1ccc(Cl)c(Cl)c1`, the outcome was inactive.

Another experiment has as its target Cellular tumor antigen p53 (Homo sapiens) (UniProt P04637). The experiment can be described thus: ATG_p53_CIS: Attagene CIS-FACTORIAL HepG2 Assay for human p53 Transcription Factor (AID 2282994). The conditions noted are these: HepG2 p53 cis-element reporter, Attagene mRNA; actives raise or lower the signal. The method, boiled down:
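Transiently transfected HepG2 (multiple cis reporter transcription units); exposure 24 h; reporter RNA via RT-PCR, 6-FAM extension, 2 h HpaI digest at 37 C, CE detection; DMSO baseline.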
As for `c1ccc2c(c1)-c1cccc3cccc-2c13`, the result was inactive.

On to `Cc1ccc([N+](=O)[O-])cc1`, for which the call was inactive.

Regarding `N#CC(Br)(Br)C(N)=O`, the result was inactive.

Turning to `CC(C)(C)OOC(C)(C)CCC(C)(C)OOC(C)(C)C`, the compound was classed as inactive.

On to `O=C1CCCO1`, for which the compound was called inactive.

On to `CCCCC(CC)COC(=O)c1ccc(C(=O)OCC(CC)CCCC)c(C(=O)OCC(CC)CCCC)c1` (stereo not drawn), for which the result was inactive.

With `COc1cc(C=O)cc2c1[C@H](COC(N)=O)[C@]1(OC(C)=O)ON2C[C@H]2[C@@H]1N2C(C)=O`, the half-maximal activity concentration (AC50) is 5.95 µM (active).

As to `CC(O)CCO` (stereo not drawn), the compound was called inactive.

`COC(=O)Nc1nc2ccccc2[nH]1`: the result was inactive.

Take `Cc1ccc(N)c(N)c1`: the compound was called inactive.

For `ClC1=C(Cl)[C@]2(Cl)[C@H]3[C@H]([C@@H]4C=C[C@H]3C4)[C@@]1(Cl)C2(Cl)Cl`, the compound was called inactive.

For the compound `OCCCBr`, the compound was called inactive.

For the compound `Nc1cc(Cl)cc(C(=O)O)c1Cl`, the compound was called inactive.

For `O=Cc1ccco1`, the compound was classed as inactive.

Take `CC(C)(C)OOC(=O)c1ccccc1`: the concentration at half-maximal activity (AC50) was 136 µM (active).

On to `Cc1ccc(N=C=O)cc1N=C=O`, for which the compound was called inactive.

As to `COC(=O)c1ccccc1N`, the result was inactive.

Regarding `[O-][Cl+]O`, the outcome was inactive.

For `CCOc1cccc(C2(N3CCN(c4ccccc4)CC3)CCC(C)CC2)c1` (stereo not drawn), the outcome was inactive.

Regarding `CCC12COCN1COC2`, the outcome was inactive.

Consider `C[N+](C)(C)CC1CO1` (stereo not drawn), for which the outcome was inactive.

`Cc1ccc(N)cc1`: the result was inactive.

`CS(=O)(=O)NC(=O)c1cc(Oc2ccc(C(F)(F)F)cc2Cl)ccc1[N+](=O)[O-]`: the compound was called inactive.

Regarding `CCN(CC)N=O`, the outcome was inactive.

Turning to `CCN(CC)CCO`, the compound was classed as inactive.

Take `C1=Cc2cccc3cccc1c23`: the outcome was inactive.

On to `Clc1ccc(Cl)c(Cl)c1`, for which the result was inactive.
